Compound activity: PubChem, several laboratories
Rows were chosen to be rich in hits. Some 2.8% of all compounds tested hit in one or more screens of this group.
LMP1 NFkB inh: inhibitors of Epstein-Barr LMP1-induced NF-kappaB reporter | inhibition, % at 12.5 µM | LMP1-induced NF-kappaB luciferase reporter cells, luminescence | 350,000 tested, 0.69% active; in the data active = inhibition above about 41%;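 also: 0% = neutral control wells and 100% = reference inhibitor control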
Shn3 3UTR inh: Schnurri-3 reporter inhibition in Clone20 osteoblasts. inhibition, % at 12.5 µM. Clone20 osteoblast Shn3 3'UTR firefly luciferase, 24 h. 360,000 tested, 0.52% active. AID 588674;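 active = mean inhibition of at least 75% with every replicate also reaching 75%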;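 also: 0% = median of neutral control wells and 100% = pilot-screen positive control compound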
Peg3 promoter: inhibitors of Peg3 promoter; HeLa PEG-Prom luciferase reporter, luminescence, overnight; inhibition, % at 20 µM; 360,000 tested, 1.7% active; AID 588405;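 active = inhibition of at least 50% at 20 µM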
HIF-2a block: blocks HIF-2a reporter activity | 786-0 RCC cells HIF-2a reporter, luciferase luminescence, overnight | inhibition, % at 18.8 µM | 360,000 tested, 0.72% active;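 active = inhibition of the luminescence signal of 40% or more relative to plate controls, in a single-dose primary screen at 18.75 µM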
PAX8 inh HTS: inhibitors of PAX8 transcriptional activity in RMG-I cells; RMG-I TPO-luciferase reporter, SteadyGlo, 24 h; inhibition, % at 12.6 µM; 360,000 tested, 1.2% active;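 active = mean replicate inhibition at least 60% with every replicate also reaching 60%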;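 also: luciferase light reporting Pax8 driven TPO promoter activity; plate controls were median of neutral control wells for no effect and mitoxantrone controls for full effect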
TRPM1 prom inh: inhibitors of MITF-driven TRPM1 promoter in melanoma cells | 330,000 tested, 0.83% active | SK-MEL-5 TRPM1 promoter luciferase, 24 h | AID 488899 | inhibition, % at 12.5 µM;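 active = mean inhibition across replicates of 60% or more, whatever share of single replicates reaches that level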
* hit, by the source's call; / = not tested or not shown.

SMILES	LMP1 NFkB inh	Shn3 3UTR inh	Peg3 promoter	HIF-2a block	PAX8 inh HTS	TRPM1 prom inh
C[C@H]1CCCCO[C@H](CN(C)S(=O)(=O)c2cn(C)cn2)[C@@H](C)CN([C@@H](C)CO)C(=O)c2cc(NS(=O)(=O)c3ccc(F)cc3)ccc2O1	/	/	/	/	-11.9	/
CCc1cccc2c1Sc1ccccc1CC2N1CCNCC1 (centres undefined)	-8.6	26.6	111.3*	15.7	13.9	80.7*
CN(CC(=O)Nc1cccc(F)c1)CC(=O)N(C)CC(=O)Nc1ccccc1Br	73.0*	-21.0	17.9	1.0	17.5	10.4
O=C(NCCOc1ccccc1)c1ccc2c(c1)OCO2	65.7*	-4.0	41.4	33.7	/	58.6
O=C(CCSc1ccccc1)Nc1nc2c(s1)COc1ccccc1-2	-27.6	-0.3	54.0*	-9.8	24.0	32.3
COCCNC(=O)c1cc2c(c(-c3cccc(-c4cccc(F)c4)c3)n1)[C@@H](CCO)N(S(=O)C(C)(C)C)C2 (some centres undefined)	/	/	/	/	10.9	/
CCN(C(=O)c1cccc(NC(=O)c2ccccc2)c1)C1CCCCC1	51.3*	0.5	20.6	17.2	8.7	4.1
Cc1cc(C(=O)Nc2cccc3c2O[C@H](CN(C)C(=O)Nc2ccc(C(F)(F)F)cc2)[C@H](C)CN([C@H](C)CO)C3=O)n(C)n1	/	/	/	/	0.5	/
C[C@@H]1CN([C@H](C)CO)C(=O)c2cc(NC(=O)Cc3ccccc3)ccc2O[C@@H]1CN(C)Cc1ccc2c(c1)OCO2	/	/	/	/	7.1	/
Cc1ccc(N2CN(Cc3ccco3)CNC2=S)c(C)c1	0.0	-2.1	-2.0	-1.5	61.3*	2.0
Cc1noc(C)c1S(=O)(=O)N(C)C[C@H]1OCCCC[C@@H](C)Oc2ccc(NS(=O)(=O)c3ccc(Cl)cc3)cc2C(=O)N([C@@H](C)CO)C[C@H]1C	/	/	/	/	76.4*	/
N#Cc1ccsc1NC(=O)CCS(=O)(=O)c1ccccc1	13.2	10.8	-8.4	-12.8	64.1*	-3.7
COc1ccc(NC(=O)N2C[C@@H](O)COC[C@@H]3O[C@@H](CC(=O)N4CCOCC4)CC[C@H]32)cc1	/	/	/	/	-0.7	/
CN1C[C@@H](O)COC[C@@H]2O[C@H](CC(=O)NC3CCCC3)CC[C@H]21	/	/	/	/	2.9	/
COc1ccc2c3c(n(C)c2c1)[C@H](CO)N(C(=O)c1ccccc1)CC31CCN(C)CC1	/	/	/	/	-50.3	/
Cc1ccc(S(=O)(=O)Nc2ccc3c(c2)CC(=O)N([C@H](C)CO)C[C@H](C)[C@@H](CN(C)S(=O)(=O)c2ccc(F)cc2)O3)cc1	/	/	/	/	15.0	/
CCOC(=O)N1CCN(C2=C(NS(=O)(=O)c3ccccc3)C(=O)c3ccccc3C2=O)CC1	1.7	-0.3	-5.0	-1.1	11.6	23.3
O=C(COc1ccc2c(c1)OCO2)Nc1ccccc1F	1.7	-52.8	-179.2	-218.1	1.0	-50.8
C[C@H]1CCCCO[C@H](CN(C)C(=O)Nc2ccc(C(F)(F)F)cc2)[C@@H](C)CN([C@@H](C)CO)C(=O)c2cc(NC(=O)c3ccncc3)ccc2O1	/	/	/	/	93.5*	/
Cc1ccc(CNC(=O)C(=O)NCCC2CCCCN2S(=O)(=O)c2ccc(C)cc2)cc1 (centres undefined)	2.3	19.4	17.7	21.3	17.0	9.3
Cc1ccc(C)c(CSC2=NCCN2C(=O)Cc2ccc([N+](=O)[O-])cc2)c1	9.5	11.9	20.6	16.0	94.9*	0.3
CC(=O)Nc1ccc2c(c1)C(=O)N(C)[C@H]1CC[C@H](CC(=O)Nc3cn(C)nc3C)O[C@@H]1CO2	/	/	/	/	-0.7	/
O=C(N[C@H]1CC[C@H](CCn2cc(-c3ccccc3)nn2)O[C@@H]1CO)c1ccccc1F	/	/	/	/	24.1	/
Cc1ccc(S(=O)(=O)N(C)C[C@@H]2Oc3c(NC(=O)Nc4ccc(C(F)(F)F)cc4)cccc3C(=O)N([C@@H](C)CO)C[C@H]2C)cc1	/	/	/	/	7.4	/
CC(C)CC#Cc1ccc2c(c1)O[C@@H](CN(C)S(=O)(=O)c1ccc(F)cc1)[C@@H](C)CN([C@@H](C)CO)S2(=O)=O	/	/	/	/	94.9*	/
CCS(=O)(=O)N1CC(=O)N2[C@H](CO)[C@@H](c3ccc(C#CC4CC4)cc3)[C@@H]2C1	/	/	/	/	5.6	/
O=C(c1ccc(Cl)cc1)c1c[nH]c(C(=O)C(Cl)(Cl)Cl)c1	-7.1	-19.8	58.4*	-7.0	/	-8.8
O=C(Nc1cccc(F)c1)N1CCCCN2[C@H](C1)[C@@H](c1ccc(-c3ccccc3F)cc1)[C@@H]2CO	/	/	/	/	51.2	/
CC(C)CC#Cc1ccc2c(c1)O[C@H](CN(C)Cc1ccccn1)[C@@H](C)CN([C@@H](C)CO)S2(=O)=O	/	/	/	/	60.8*	/
